# Some of the results follow. Unmarked numbers belong to inactive results. Active and inactive are the calls of the source.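 The calls were made as follows, unless noted: active = activation above a set limit carried over from the earlier primary STAT1 screen (cut at about 140% in these data); inactive = the rest.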
# Experiment: potentiators of IFN-gamma STAT1 reporter activity – cell-based, HTS, luciferase reporter, confirmation (AID 1262);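 also: simple ratio to median IFN-gamma plus DMSO wells so 0% means no light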
# Conditions: NIH 3T3 STAT1-luciferase reporter, IFN-gamma potentiation, luminescence; at 5.7 µM; stronger effect = higher value; 100% = IFN-gamma EC80 alone, no compound
row,Compound,activation (% of control)
1,Cc1cccc(N=Nc2c(O)[nH]c3ccc(F)cc23)c1,160% (active)
2,COc1ccc(-n2ncc3c(N4CCCc5ccccc54)ncnc32)cc1,209% (active)
3,COc1ccc(-n2nnnc2-c2nc3ccccc3s2)cc1,214% (active)
4,COc1ccc2oc(-c3cccc(NC(=O)CSc4ccc(Cl)cc4)c3)nc2c1,216% (active)
5,COc1ccc(-c2csc(Cc3nc(O)cs3)n2)cc1,265% (active)
6,Cc1cc2nc(SCCN3CCOCC3)[nH]c2cc1C,157% (active)
7,CCc1ccc(NC2Nc3cc(C)nn3S2)cc1 (stereo not given),206% (active)
8,Cc1ccccc1Nc1nc(N)nc(CSc2ccccc2)n1,220% (active)
9,OCCCN1c2ccccc2Nc2nnc(-c3ccccc3)cc21,177% (active)
10,Nc1ncc(-c2cc3ccccc3oc2=O)s1,184% (active)
11,Cc1cc(C)c2nc(NC(=O)C3CCCO3)sc2c1 (stereo not given),209% (active)
12,COc1ccc2nc(SCc3ccccc3)nc(C)c2c1,231% (active)
13,Clc1ccc(Nc2nc(-c3cccs3)cs2)nc1,289% (active)
14,COc1ccc(CS(=O)/C(Cl)=C(/Cl)C(=O)Nc2ccc(OC)nc2)cc1 (stereo not given),335% (active)
15,c1cnc(Nc2nc(-c3ccc4ccccc4c3)cs2)nc1,208% (active)
16,O=C(Nc1ccc(-c2nnc(-c3ccccc3)o2)cc1)C1CCCO1 (stereo not given),207% (active)
17,CC(=O)c1sc(NC(=O)c2ccc(C)cc2)nc1C,185% (active)
18,Cc1cccc(NC(=O)Nc2ccc3c(c2)OCO3)n1,192% (active)
19,COc1ccc(/C=N/Nc2nc3ccccc3o2)cc1OC,208% (active)
20,Cc1cc(Cl)ccc1OCc1nc(-c2ccncc2)no1,165% (active)

row,Compound,activation (% of control)
1,O=C(Nc1ccc(Cl)cn1)c1cnn2cccnc12,171% (active)
2,CN1C(=O)/C(=C/C=C2\SCCN2C)OC1=S,175% (active)
3,CC(C)c1ccc(NC(=O)NC2CCCCC2)cc1,191% (active)
4,COc1ccc2nc(NC(=O)c3ccc(Br)s3)sc2c1,185% (active)
5,CCNc1nc(-c2cc3ccccc3o2)cs1,131% (active)
6,Cc1noc(C)c1/C=N/Nc1ccc2ccccc2n1,235% (active)
7,CCn1c(/C=C/c2ccc([N+](=O)[O-])o2)nc2ccccc2c1=O,125%
8,CCOc1ccc2nc(C(=O)N3CCCC(C)C3)sc2c1 (stereo not given),217% (active)
9,Cc1cccc(-c2noc(-c3ccc(F)cc3)n2)c1,222% (active)
10,CCC(=O)NC(=Nc1nc2ccccc2s1)NC(=O)CC,216% (active)
11,CC(=O)Nc1cccc(-c2csc(Nc3cccc(C)n3)n2)c1,241% (active)
12,NC(=O)Cc1ccc2sc(-c3ccccc3)nc2c1,203% (active)
13,O=C(Nc1ccc2c(c1)CCC2)c1ccc(Br)s1,236% (active)
14,Cc1ccc(NC(=O)c2csc3c2CCCC3)cc1,202% (active)
15,CN(C)c1ccnc2sc(C(=O)c3ccccc3)c(N)c12,188% (active)
16,COc1ccc(NC(=O)/C(Cl)=C(/Cl)S(=O)Cc2ccc(C)cc2)cn1 (stereo not given),324% (active)
17,O=C(Nc1ccc2oc(-c3ccccc3F)nc2c1)c1ccco1,204% (active)
18,c1ccc(Nc2nc(-c3ccncc3)cs2)nc1,243% (active)
19,O=C(c1cc(-c2cccs2)on1)N1CCCCC1,184% (active)
20,COc1ccccc1-c1cc(C(=O)N2CCCCC2)no1,204% (active)

# Experiment: enhancement of NF-kB transcriptional signalling – cell-based, HEK293T, luciferase luminescence, TNF-alpha, counter-screen for STAT1 activator project (AID 1306;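 active = activation above the mean of solvent-only control wells plus 3 SD, set per campaign, cut at about 130% in these data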;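 also: TNF-alpha given at a submaximal dose yielding about 80% of full reporter signal; values are well signal over median control so 100% means no change and 0% no light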)
# Conditions: HEK293T NF-kB luciferase reporter, TNF-alpha stimulated, at 5.7 µM, stronger effect = higher value, 100% = TNF-alpha with vehicle only
row,Compound,activation (% of control)
1,Cc1cccc(N=Nc2c(O)[nH]c3ccc(F)cc23)c1,135% (active)
2,COc1ccc(-n2ncc3c(N4CCCc5ccccc54)ncnc32)cc1,139% (active)
3,COc1ccc(-n2nnnc2-c2nc3ccccc3s2)cc1,117%
4,COc1ccc2oc(-c3cccc(NC(=O)CSc4ccc(Cl)cc4)c3)nc2c1,140% (active)
5,COc1ccc(-c2csc(Cc3nc(O)cs3)n2)cc1,150% (active)
6,Cc1cc2nc(SCCN3CCOCC3)[nH]c2cc1C,119%
7,CCc1ccc(NC2Nc3cc(C)nn3S2)cc1 (stereo not given),141% (active)
8,Cc1ccccc1Nc1nc(N)nc(CSc2ccccc2)n1,126%
9,OCCCN1c2ccccc2Nc2nnc(-c3ccccc3)cc21,132%
10,Nc1ncc(-c2cc3ccccc3oc2=O)s1,124%
11,Cc1cc(C)c2nc(NC(=O)C3CCCO3)sc2c1 (stereo not given),138% (active)
12,COc1ccc2nc(SCc3ccccc3)nc(C)c2c1,141% (active)
13,Clc1ccc(Nc2nc(-c3cccs3)cs2)nc1,149% (active)
14,COc1ccc(CS(=O)/C(Cl)=C(/Cl)C(=O)Nc2ccc(OC)nc2)cc1 (stereo not given),67.4%
15,c1cnc(Nc2nc(-c3ccc4ccccc4c3)cs2)nc1,139% (active)
16,O=C(Nc1ccc(-c2nnc(-c3ccccc3)o2)cc1)C1CCCO1 (stereo not given),122%
17,CC(=O)c1sc(NC(=O)c2ccc(C)cc2)nc1C,123%
18,Cc1cccc(NC(=O)Nc2ccc3c(c2)OCO3)n1,133% (active)
19,COc1ccc(/C=N/Nc2nc3ccccc3o2)cc1OC,133%
20,Cc1cc(Cl)ccc1OCc1nc(-c2ccncc2)no1,138% (active)

row,Compound,activation (% of control)
1,O=C(Nc1ccc(Cl)cn1)c1cnn2cccnc12,128%
2,CN1C(=O)/C(=C/C=C2\SCCN2C)OC1=S,132%
3,CC(C)c1ccc(NC(=O)NC2CCCCC2)cc1,128%
4,COc1ccc2nc(NC(=O)c3ccc(Br)s3)sc2c1,134% (active)
5,CCNc1nc(-c2cc3ccccc3o2)cs1,121%
6,Cc1noc(C)c1/C=N/Nc1ccc2ccccc2n1,141% (active)
7,CCn1c(/C=C/c2ccc([N+](=O)[O-])o2)nc2ccccc2c1=O,156% (active)
8,CCOc1ccc2nc(C(=O)N3CCCC(C)C3)sc2c1 (stereo not given),133%
9,Cc1cccc(-c2noc(-c3ccc(F)cc3)n2)c1,133%
10,CCC(=O)NC(=Nc1nc2ccccc2s1)NC(=O)CC,138% (active)
11,CC(=O)Nc1cccc(-c2csc(Nc3cccc(C)n3)n2)c1,144% (active)
12,NC(=O)Cc1ccc2sc(-c3ccccc3)nc2c1,126%
13,O=C(Nc1ccc2c(c1)CCC2)c1ccc(Br)s1,137% (active)
14,Cc1ccc(NC(=O)c2csc3c2CCCC3)cc1,140% (active)
15,CN(C)c1ccnc2sc(C(=O)c3ccccc3)c(N)c12,126%
16,COc1ccc(NC(=O)/C(Cl)=C(/Cl)S(=O)Cc2ccc(C)cc2)cn1 (stereo not given),51.5%
17,O=C(Nc1ccc2oc(-c3ccccc3F)nc2c1)c1ccco1,137% (active)
18,c1ccc(Nc2nc(-c3ccncc3)cs2)nc1,126%
19,O=C(c1cc(-c2cccs2)on1)N1CCCCC1,125%
20,COc1ccccc1-c1cc(C(=O)N2CCCCC2)no1,137% (active)

# — PubChem BioAssay
